Experimental data reported in PubChem BioAssay (NCI).
The panel holds about 83,000 compounds, 20% with a hit somewhere; the sample as a whole holds those more often.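 Cells were grown in 96-well plates and exposed to the test compound at a single concentration for 48 hours; results are reported as percent growth, with values below 10 considered active.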 Active and inactive are the calls of the source.

Key:
Assay in all cases: NCI-60 one-dose screen, 48 h (100 = growth as untreated, 0 = no growth, -100 = all killed)
Conditions in all cases: 10 µM unless noted
SK-MEL-2 melanoma = tested on: SK-MEL-2 melanoma
EKVX NSCLC = tested on: EKVX NSCLC
SN12C renal = tested on: SN12C renal
UO-31 renal = tested on: UO-31 renal
TK-10 renal = tested on: TK-10 renal
ACHN renal = tested on: ACHN renal
CAKI-1 renal = tested on: CAKI-1 renal
A498 renal = tested on: A498 renal
CCRF-CEM leukemia = tested on: CCRF-CEM leukemia
MOLT-4 leukemia = tested on: MOLT-4 leukemia

Compound | growth (SK-MEL-2 melanoma) | growth (EKVX NSCLC) | growth (SN12C renal) | growth (UO-31 renal) | growth (TK-10 renal) | growth (ACHN renal) | growth (CAKI-1 renal) | growth (A498 renal) | growth (CCRF-CEM leukemia) | growth (MOLT-4 leukemia)
COC(=O)c1ccc2c(c1)c1c(C)c3ccncc3c(C)c1n2C | 13.9% (inactive) | 34.3% (inactive) | 36.1% (inactive) | 11.9% (inactive) | 32.7% (inactive) | 14.8% (inactive) | 13% (inactive) | -0.17% (active) | 30.4% (inactive) | 12.9% (inactive)
S=c1[nH]c2cc(Cl)ccc2o1 | 98.6% (inactive) | 99.3% (inactive) | 100% (inactive) | 87.9% (inactive) | 94.6% (inactive) | 98.7% (inactive) | 97.8% (inactive) | 91.8% (inactive) | -43.2% (active) | 63.1% (inactive)
CC1(C)CC[C@]2(C(=O)N3CCOCC3)CC[C@]3(C)C(=CC[C@@H]4[C@@]5(C)C/C(=C/c6ccncc6)C(=O)C(C)(C)[C@@H]5CC[C@]43C)[C@@H]2C1 | -6.74% (active) | 14.5% (inactive) | 18% (inactive) | 11% (inactive) | 35.9% (inactive) | 15.6% (inactive) | 16.7% (inactive) | -20.3% (active) | -6.27% (active) | -16.9% (active)
CCOC(=O)c1c(C)c2c(n1C)CSc1cc(S(=O)(=O)c3ccccc3)c(=O)[nH]c1-2 | 30.7% [100 µM] (inactive) | 14.7% [100 µM] (inactive) | 24.8% [100 µM] (inactive) | 22.7% [100 µM] (inactive) | 24.8% [100 µM] (inactive) | 25.9% [100 µM] (inactive) | 26.3% [100 µM] (inactive) | 44.9% [100 µM] (inactive) | 29.2% [100 µM] (inactive) | 41.5% [100 µM] (inactive)
O=C(CCCCl)NNc1nccc(Nc2ccc(S(=O)(=O)Nc3ccncc3)cc2)n1 | 92.7% (inactive) | 105% (inactive) | 102% (inactive) | 92.2% (inactive) | 85.8% (inactive) | 104% (inactive) | 93.9% (inactive) | 110% (inactive) | 116% (inactive) | 112% (inactive)
COc1ccc(-c2oc(=O)ccc2-c2cc(OC)c(OC)c(OC)c2)cc1O | 39.9% (inactive) | 49.5% (inactive) | 36.8% (inactive) | 21.9% (inactive) | 61.6% (inactive) | 56% (inactive) | -11.6% (active) | -1.78% (active) | 4.14% (active) | 20.5% (inactive)
Fc1ccc2c(c1)c(-c1nc(-c3c[nH]c4ncccc34)cs1)cn2CCCN1CCOCC1 | 60.5% (inactive) | 55.9% (inactive) | 73.9% (inactive) | 31.5% (inactive) | 66.9% (inactive) | 42.2% (inactive) | 56.2% (inactive) | 51% (inactive) | 21.8% (inactive) | 24.8% (inactive)
COC(=O)C1=C(C(=O)Nc2cccnc2)C2OC1(C(Cc1ccccc1)Oc1ccccc1)C1OC21 (stereo not given) | 93.5% (inactive) | 101% (inactive) | 48.5% (inactive) | -99.3% (active) | -8.69% (active) | -99.2% (active) | 57.4% (inactive) | 121% (inactive) | -23% (active) | -31.5% (active)
Cn1c(=O)c2c(c3ccccc31)OC(N)=C(C#N)C21C(=O)c2ccccc2C1=O | 107% (inactive) | 86% (inactive) | 90.1% (inactive) | 61.4% (inactive) | 127% (inactive) | 97% (inactive) | 84.2% (inactive) | 82.8% (inactive) | 103% (inactive) | 112% (inactive)
Cc1ccc(/C=C2\CN(C(=O)C(Cl)Cl)C/C(=C\c3ccc(C)cc3)C2=O)cc1 | -5.43% (active) | -48.7% (active) | -51.3% (active) | -100% (active) | -63.1% (active) | -97.8% (active) | -49.6% (active) | -89.3% (active) | 9.16% (active) | 0.0942% (active)
C[Se]C(=O)CC1=C2C=C(F)C=CC2/C(=C\c2ccc(S(C)=O)cc2)C1C (stereo not given) | 17.3% (inactive) | -7.14% (active) | -51.6% (active) | 18% (inactive) | -19.2% (active) | 11% (inactive) | -20.9% (active) | -64.8% (active) | 10.6% (inactive) | 6.51% (active)
CC(C)=CC(=O)N[C@@H]1CC2CCC3C(CC[C@@]4(C)C3CC[C@@H]4C(C)N(C)C)[C@@]2(C)C[C@@H]1O (stereo not given in full) | 124% (inactive) | 32.9% (inactive) | 71.3% (inactive) | 10.1% (inactive) | 84.5% (inactive) | 69.6% (inactive) | 76.6% (inactive) | 67.2% (inactive) | 30% (inactive) | -7.31% (active)
C=CC(C)(O)CC/C=C(\CO)C(=O)OC1C(C)OC(O[C@](C)(C=C)CC/C=C(\CO)C(=O)O[C@H]2C[C@@]3(C(=O)OC4OC(CO)C(O)C(O)C4OC4OC(C)C(OC5OC(CO)C(O)C5O)C(OC5OC(CO)C(O)C(O)C5O)C4O)C(CC2(C)C)C2=CCC4[C@@]5(C)CC[C@H](OC6OC(COC7OC(C)C(O)C(O)C7OC7OCC(O)C(O)C7O)C(O)C(O)C6NC(C)=O)C(C)(C)C5CC[C@@]4(C)[C@]2(C)C[C@H]3O)C(O)C1O (stereo not given in full) | -73.8% (active) | -6.51% (active) | -30.1% (active) | -57.7% (active) | -83% (active) | -87.7% (active) | -70% (active) | -81% (active) | -17.1% (active) | -21.5% (active)
O=C(OC[C@@H]1CO1)c1cccc2c(=O)c3ccccc3[nH]c12 | -70.8% (active) | -16.8% (active) | -46.9% (active) | -20.7% (active) | -6.41% (active) | -41.2% (active) | -13.2% (active) | -44.4% (active) | 2.83% (active) | 1.32% (active)
Clc1ccc(-c2cn3ccsc3n2)c(Cl)c1Cl | 88.6% (inactive) | 65.2% (inactive) | 77.9% (inactive) | 70.1% (inactive) | 105% (inactive) | 90.1% (inactive) | 71.8% (inactive) | 76.7% (inactive) | 93.6% (inactive) | 80.4% (inactive)
CS(=O)(=O)Nc1cncc(-c2ccc3ncnc(Nc4ccc(F)c(Cl)c4)c3c2)c1 | 8.23% (active) | 0.905% (active) | 33.9% (inactive) | 38.1% (inactive) | -2.22% (active) | 32.3% (inactive) | 44.7% (inactive) | -7.33% (active) | 11.8% (inactive) | -22.8% (active)
COc1cc(-c2nc3ccc(C)cc3[nH]2)ccc1OCC(=O)N=Nc1c(O)[nH]c2ccc(Cl)cc12 | 13% (inactive) | 50.7% (inactive) | -56.4% (active) | 86.3% (inactive) | 23.4% (inactive) | 31.4% (inactive) | -61.8% (active) | 82.2% (inactive) | -39.1% (active) | -17.9% (active)
CCOC(=O)c1c(C)nc2ccccc2c1/C=C/c1ccc(OC)cc1 | 64.3% (inactive) | 54.9% (inactive) | 79.8% (inactive) | 52.3% (inactive) | 85.8% (inactive) | 58.8% (inactive) | 56.8% (inactive) | 77.9% (inactive) | 56.4% (inactive) | 26.1% (inactive)
O=C1N[C@@H]2[C@@H](O)[C@@H](O)[C@H](O)C[C@H]2c2cc3c(c(O)c21)OCCO3 | -48.7% (active) | -14.3% (active) | -9.95% (active) | -19.7% (active) | -11.9% (active) | -14.5% (active) | 4.9% (active) | -29.7% (active) | -6.07% (active) | -0.799% (active)
NC(=O)OCCn1cc(-c2nc(-c3c[nH]c4ncccc34)cs2)c2ccccc21 | 2.38% (active) | 42.1% (inactive) | 49.1% (inactive) | 34.1% (inactive) | 62.3% (inactive) | 38% (inactive) | 34.5% (inactive) | -11.7% (active) | 21.7% (inactive) | 19.6% (inactive)
COc1ccc2[nH]cc(-c3nc(-c4cn(C)c5ccncc45)cs3)c2c1 | 93% (inactive) | -14.1% (active) | 96.2% (inactive) | 77.6% (inactive) | 78.6% (inactive) | 83.9% (inactive) | 67.2% (inactive) | 89.1% (inactive) | -20.3% (active) | 63% (inactive)
CC(=O)Nc1c(Cl)cc(Cl)c2c1Cc1cc([N+](=O)[O-])ccc1-2 | 105% (inactive) | 59.4% (inactive) | 80.3% (inactive) | 91.1% (inactive) | 99.4% (inactive) | 82.3% (inactive) | 84.5% (inactive) | 102% (inactive) | 89.7% (inactive) | 87% (inactive)
Nc1c(C(=O)Nc2cccc3ncccc23)sc2nc3c(cc12)C(=O)CCC3 | 36.3% (inactive) | 58.6% (inactive) | 60.8% (inactive) | 58.3% (inactive) | 76.8% (inactive) | 52% (inactive) | 58.8% (inactive) | 4.53% (active) | 30.5% (inactive) | 66.6% (inactive)
O=C(CCC(=O)c1nc2ncccc2[nH]1)NN1C(=O)CSC1c1ccc(Cl)cc1 (stereo not given) | 106% (inactive) | 100% (inactive) | 97% (inactive) | 70.7% (inactive) | 126% (inactive) | 97.4% (inactive) | 84.2% (inactive) | 111% (inactive) | 83.8% (inactive) | 106% (inactive)
CCN(CC)c1ccc(/C=N\NC(=O)c2cccc(Nc3ccnc(C(F)(F)F)c3)c2)c(O)c1 | 87.5% (inactive) | 26.6% (inactive) | 18.2% (inactive) | 7.3% (active) | 42.8% (inactive) | 12.1% (inactive) | 55.6% (inactive) | 53% (inactive) | 15.7% (inactive) | 77.5% (inactive)
C#CC#CC#CC#CC#CC#CC#CC#CCC1OCC(COC(=O)O[C@@H](C(=O)O[C@H]2C[C@@]3(O)[C@@H](OC(=O)c4ccccc4)[C@@H]4[C@]5(OC(C)=O)CO[C@@H]5C[C@H](O)[C@@]4(C)C(=O)[C@H](OC(C)=O)C(=C2C)C3(C)C)[C@@H](NC(=O)c2ccccc2)c2ccccc2)O1 (stereo not given in full) | 30.9% (inactive) | 45.5% (inactive) | 21.4% (inactive) | 81.7% (inactive) | 48% (inactive) | 45.4% (inactive) | 49.6% (inactive) | -8.03% (active) | 12.1% (inactive) | 20.7% (inactive)
